The target of one experiment is Albumin (Bos taurus) (UniProt P02769). Description: bovine serum albumin binders on microarray, profiling panel, artefact control for SMM control protein annotation, biochemical, small-molecule microarray, Alexa647 label, 635/667 nm fluorescence (AID 1118).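 Further: score merges 667 nm emission intensity and signal-to-noise per printed compound spot.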 Conditions: BSA-A647 binding, fluorescence 635 nm, higher = more signal.
A short description of experiment [1]: small-molecule microarray binders of probe aXIP, primary screen, biochemical, NeuroSMM set, 635/667 nm fluorescence (AID 1119).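 Further: probe is the protein aXip251-270 applied at 1 µg/mL to compound-printed slides; binding of probe to printed compounds measured as 667 nm fluorescence plus signal to noise.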 To be noted: higher = more signal, called active from +8 up or from −8 down.
Experiment [2] in a line: small-molecule binders of probe aNOTCH3, primary screen, biochemical, small-molecule microarray, 635/667 nm fluorescence (AID 1120).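 Further: probe is a biotin-tagged antibody raised against NOTCH3 rather than NOTCH3 protein; score merges spot fluorescence near 667 nm with spot signal to noise.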 Conditions: higher = more signal.
The nature of experiment [3]: small-molecule binders of probe aNOTCH2, primary screen, biochemical, small-molecule microarray, 635/667 nm fluorescence (AID 1121).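 Further: score merges feature fluorescence read at 667 nm with its signal to noise.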 Conditions: higher = more signal.
Experiment [4] addresses Carbonic anhydrase 2 (Homo sapiens) (UniProt P00918). In words: CAII small-molecule binders, profiling panel, biochemical, small-molecule microarray, Alexa647-labelled CAII (AID 1122). Conditions: CAII-A647 binding fluorescence, higher = more signal.
The nature of experiment [5]: COS7 lysate on small-molecule microarray, probe aHis, 635 nm (AID 1123).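 Further: z-score combines 667nm fluorescence intensity with signal-to-noise per printed compound spot.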 Conditions: COS7 cell lysate, fluorescence, higher = more signal.
Experiment [6] can be described thus: compound binding in COS7 lysate, probe aLAP1, primary screen, cell lysate, small-molecule microarray (AID 1124).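 Further: lysate comes from COS7 cells expressing LAP1 and is applied at 0.3 µg/mL; score merges spot fluorescence near 667 nm with signal-to-noise over triplicate slides.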 Conditions: probe aLAP1, fluorescence, higher = more signal.
A further experiment concerns Sam68 (KHDRBS1). In words: Sam68 small-molecule binders, primary screen, biochemical, small-molecule microarray, 635 nm fluorescence (AID 1125).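 Further: score merges 667 nm channel intensity with signal to noise over triplicate slides.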 To be noted: small-molecule microarray binding, higher = more signal.
Experiment [7] relates to Chordin-like protein 2 (CHRDL2). Description: CHRDL2 small-molecule binders, primary screen, biochemical, small-molecule microarray, 635 nm fluorescence (AID 1126).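 Further: printed compound slides probed with Chrdl2 protein at 4 µg/mL for 1 h at 4 C; score merges 667 nm emission intensity with signal to noise over three replicate slides.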 To be noted: small-molecule microarray binding, fluorescence 635 nm; higher = more signal.
Experiment [8] addresses Concanavalin-A (Canavalia ensiformis) (UniProt P02866). In words: ConA small-molecule binders, primary screen, artefact control for SMM control protein annotation, biochemical, small-molecule microarray, Alexa647 label, 635 nm (AID 1127).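 Further: z combines 667 nm emission intensity with signal-to-noise across three replicate slides.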 To be noted: ConA-A647 binding fluorescence, higher = more signal.

This note sets out measurements from PubChem BioAssay.

Activity calls are given as the source filed them.

Albumin (Bos taurus), sequence (P02769 whole entry, looked up): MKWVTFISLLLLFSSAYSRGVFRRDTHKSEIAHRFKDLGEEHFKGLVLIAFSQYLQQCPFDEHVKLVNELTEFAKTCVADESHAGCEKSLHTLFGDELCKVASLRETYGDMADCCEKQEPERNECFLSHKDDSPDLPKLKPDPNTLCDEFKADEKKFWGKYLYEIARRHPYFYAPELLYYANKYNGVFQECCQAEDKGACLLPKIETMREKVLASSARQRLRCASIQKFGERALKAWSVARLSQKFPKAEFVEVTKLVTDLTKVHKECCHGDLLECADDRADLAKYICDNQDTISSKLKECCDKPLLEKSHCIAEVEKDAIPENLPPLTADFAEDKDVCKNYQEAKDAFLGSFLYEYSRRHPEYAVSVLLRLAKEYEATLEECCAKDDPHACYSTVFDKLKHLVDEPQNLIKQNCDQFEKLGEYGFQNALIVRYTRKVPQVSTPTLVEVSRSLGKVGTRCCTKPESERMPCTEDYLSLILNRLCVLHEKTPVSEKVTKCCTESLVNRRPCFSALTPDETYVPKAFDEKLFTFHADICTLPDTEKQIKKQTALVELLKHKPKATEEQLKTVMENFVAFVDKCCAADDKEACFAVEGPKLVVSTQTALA
Concanavalin-A (Canavalia ensiformis), sequence (P02866 whole entry, looked up): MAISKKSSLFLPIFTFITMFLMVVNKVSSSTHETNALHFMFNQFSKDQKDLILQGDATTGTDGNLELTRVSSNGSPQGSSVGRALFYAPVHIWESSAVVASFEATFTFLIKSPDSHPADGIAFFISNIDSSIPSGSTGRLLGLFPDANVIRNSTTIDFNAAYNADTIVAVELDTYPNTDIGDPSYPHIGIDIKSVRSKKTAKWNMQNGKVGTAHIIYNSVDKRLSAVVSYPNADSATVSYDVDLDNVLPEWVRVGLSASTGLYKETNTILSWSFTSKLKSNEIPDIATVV

In the case of `CC(=O)OC[C@H]1O[C@H](CC=NO[C@H](C)c2cn([C@H](CO)Cc3ccccc3)nn2)C=C[C@@H]1OC(C)=O`, the composite z-score with Albumin (Bos taurus) is 0.376; in experiment [2], 0.108; in experiment [3], -0.0482; in experiment [4], -0.0934; in experiment [5], 0.154; in experiment [6], 0.0588. For the same compound, the composite z-score was determined as 1.29 with Sam68 (KHDRBS1), 0.41 in [7] and 0.597 in [8]. For the same compound, the composite Z-score in [1] is -0.0641 (inactive).

`CCOC(=O)[C@H](CC(C)C)NC(=O)CCC1CC(OC(=O)NCCc2ccc(F)cc2)CC2(CCCC(COC(=O)NCCc3ccccc3OC)O2)O1` (stereo not given in full): the composite z-score with Albumin (Bos taurus) is 0.788; in experiment [2], -0.0647; in experiment [3], -0.0781; in experiment [4] it was 0.56; in [5], 0.907; in experiment [6], 0.419. Also, the composite z-score in the experiment with Sam68 (KHDRBS1) worked out at 1.29; in experiment [7], 0.337; in experiment [8], 1.09. Further, the composite Z-score in experiment [1] was 0.0516 (inactive).

In the case of `CC(C)CON=C1C[C@@H](O)[C@@H](O)[C@@H]2[C@@H]3C(=O)N(C4CCCCC4)C(=O)[C@@H]3CC[C@@H]12`, the composite z-score with Albumin (Bos taurus) is 0.401; in experiment [2] it was -0.178; in experiment [3], -0.177; in experiment [4], 0.389; in [5], 1.73; in [6] it was -0.499. Further, the figures for the composite z-score (in the experiment on Sam68 (KHDRBS1); in experiment [7]; in [8]) were 0.158, -0.329 and 1.01, respectively. For the same compound, the composite Z-score in experiment [1] is -0.0662 (inactive).

In the case of `CC(=O)OC[C@H]1O[C@@H](ON=C(C)CCN2CCCc3nc(C)c(C)cc32)[C@H](OC(C)=O)[C@@H](OC(C)=O)[C@@H]1OC(C)=O`, the composite z-score is 0.449 with Albumin (Bos taurus); -0.0587 in experiment [2]; -0.0695 in [3]; 0.155 in [4]; 0.678 in experiment [5]; 0.16 in experiment [6]. For the same compound, the results for the composite z-score (with Sam68 (KHDRBS1); in experiment [7]; in experiment [8]) were 1.13, -0.144 and 1.03, respectively. The composite Z-score in experiment [1] is 0.403 (inactive).

With `CC=CC1=C(CO)C(=O)[C@@H]2O[C@@H]2C1=O`, the composite z-score with Albumin (Bos taurus) was -0.651; in [2] it was -0.109; in [3], -0.102; in experiment [4], 0.298; in experiment [5], -0.91; in [6], -0.724. Further, the composite z-score in the experiment with Sam68 (KHDRBS1) is -0.533; in experiment [7], 1.45; in [8], -0.579. Also, the composite Z-score in experiment [1] was 0.833 (inactive).

Turning to `O=C1CCCC=C1C(CCc1ccccc1)OC(=O)c1ccc(Br)cc1` (stereo not given), the composite z-score is -0.457 with Albumin (Bos taurus); -0.104 in experiment [2]; -0.146 in [3]; -0.475 in experiment [4]; 0.214 in experiment [5]; -0.815 in [6]. Also, the composite z-score is -1.4 with Sam68 (KHDRBS1), 0.388 in experiment [7] and -0.612 in experiment [8]. For the same compound, the composite Z-score in experiment [1] was -0.727 (inactive).

`Cc1ccc(S(=O)(=O)N[C@@H]2COC(=O)[C@@H](C)COC(=O)CC=C[C@H]2C)cc1`: the composite z-score in the experiment with Albumin (Bos taurus) was -0.0824; in experiment [2], 0.135; in [3], -0.162; in experiment [4] it was -0.006; in experiment [5], -0.0704; in experiment [6], -0.0424. The composite z-score with Sam68 (KHDRBS1) is -0.181; in experiment [7] it was 0.379; in experiment [8] it was 0.457. Moreover, the composite Z-score in experiment [1] was -0.145 (inactive).

For `COC(=O)CC=C[C@@H](C)[C@@H](C=NOC[C@@H](O)[C@H]1O[C@@H]2OC(C)(C)O[C@@H]2[C@H]1O)NS(=O)(=O)c1ccc(C)cc1`, the composite z-score with Albumin (Bos taurus) is -0.0786; in experiment [2] it was -0.215; in experiment [3], -0.289; in experiment [4], -0.0777; in [5], -0.152; in experiment [6], -0.372. Further, the composite z-score with Sam68 (KHDRBS1) was 0.524; in experiment [7] it was 0.42; in experiment [8], -0.137. Besides, the composite Z-score in [1] is -0.72 (inactive).

Regarding `CC(CCN1CCCCc2nc(C)c(C)cc21)=NOC[C@@H](O)COCc1ccco1`, the composite z-score is -0.732 in the experiment with Albumin (Bos taurus); 0.149 in experiment [2]; -0.137 in [3]; -0.297 in experiment [4]; -0.964 in experiment [5]; -0.125 in experiment [6]. Further, the composite z-score in the experiment with Sam68 (KHDRBS1) is 0.428; in experiment [7], 1.63; in experiment [8] it was -1.26. Further, the composite Z-score in experiment [1] was 1.28 (inactive).

With `Cc1ccc(S(=O)(=O)N[C@H]2COC(=O)CC=C[C@H](C)[C@@H](NS(=O)(=O)c3ccc(C)cc3)COC(=O)CC=C[C@@H]2C)cc1`, the composite z-score with Albumin (Bos taurus) is -0.109; in experiment [2], 0.0282; in [3], -0.14; in [4] it was -0.0386; in experiment [5], -0.364; in experiment [6], -0.242. Also, the values for the composite z-score (in the experiment on Sam68 (KHDRBS1); in experiment [7]; in [8]) were 0.0236, 0.477 and 0.128, respectively. In addition, the composite Z-score in experiment [1] is -0.286 (inactive).

With `CC(C)=CCCC(C)=CCON=C1C[C@@H](O)[C@@H](O)[C@@H]2[C@@H]3C(=O)N(c4cccc(Oc5ccccc5)c4)C(=O)[C@@H]3CC[C@@H]12`, the composite z-score is 0.633 in the experiment with Albumin (Bos taurus); -0.0026 in experiment [2]; -0.0686 in experiment [3]; 0.112 in [4]; 0.956 in experiment [5]; -0.0676 in experiment [6]. Besides, the values for the composite z-score (with Sam68 (KHDRBS1); in experiment [7]; in [8]) were 0.877, 0.418 and 0.0876, respectively. In experiment [1], the composite Z-score was -0.174 (inactive).

Turning to `CO[C@@H]1C=CCC(=O)N2CCC[C@H]2C(=O)OC[C@@H](C)C(=O)OC[C@H]1C`, the composite z-score is -0.709 with Albumin (Bos taurus); 0.138 in experiment [2]; -0.0109 in experiment [3]; -0.31 in experiment [4]; -0.0865 in [5]; -0.176 in experiment [6]. The composite z-score in the experiment with Sam68 (KHDRBS1) was 0.465; in experiment [7], 1.05; in experiment [8], -1.08. For the same compound, the composite Z-score in [1] was 1.36 (inactive).

In the case of `O=C1CCCC(C2=CCCCC2=O)C1` (stereo not given), the composite z-score with Albumin (Bos taurus) was -0.599; in experiment [2], 0.152; in [3] it was -0.112; in experiment [4] it was -0.139; in [5], 0.0016; in [6], 0.0781. Further, the figures for the composite z-score (in the experiment on Sam68 (KHDRBS1); in experiment [7]; in experiment [8]) were -0.532, 1.06 and -0.719, respectively. Also, the composite Z-score in experiment [1] is 0.675 (inactive).
